We go through 86 compounds from PubChem BioAssay AID977606 (Broad Institute, 2014).

Out of some 1,500 compounds screened, about 430 (29%) were called active. No rule for the calls is given here. Only a sample is shown. Results with a measured potency or affinity are listed apart.

A short description of this experiment: insulin secretion activators without glucose, dose response, counter-screen for glucose-dependent insulin secretion activators, cell-based, INS-1E, Gaussia luciferase, luminescence, cherry-pick (AID 977606). The settings on record: INS-1E Gaussia luciferase insulin secretion, no glucose, 100% = twice neutral-control luminescence; series mostly up to 35 µM. In general terms: A counterscreen serves to expose hits that act by an unwanted route or on another target.
As for `COc1ccc(-c2nnc(-c3cccs3)o2)cc1OC`, the compound was classed as inactive.

For the compound `CC(=O)c1cccc(N(CC(=O)NC2CCCCC2)C(=O)Cn2nnc(-c3ccccc3)n2)c1`, the result was inactive.

`CCCCOc1ccc(-c2nnn(CC(=O)c3c[nH]c4ccccc34)n2)cc1`: the call was inactive.

For `Cc1ccc2c(c1)C=CC(C#N)N2C(=O)c1ccccc1` (stereo unspecified), the call was inactive.

Consider `CC(=O)N1CCN(c2nc(-c3cccs3)nc3ccccc23)CC1`, for which the outcome was inactive.

In the case of `CN[C@H]1C[C@@H](c2ccccc2)N(C(C)=O)C[C@H]1CO`, the call was inactive.

Take `CCOC(=O)N1CCN(S(=O)(=O)c2ccc3c4c(cccc24)C(=O)N3)CC1`: the outcome was inactive.

As to `CS(=O)(=O)c1nc(S(=O)(=O)c2ccc(Cl)cc2)c(N2CCCCCC2)s1`, the compound was called inactive.

With `C=CCn1cc(Cl)cc(C(=O)Nc2ccccc2)c1=O`, the result was inactive.

Turning to `c1ccc(-c2nnc3ccc(N4CCC5(CC4)OCCO5)nn23)cc1`, the result was inactive.

As for `O=C(O)c1ccc(-n2nnnc2SCc2ccccc2Br)cc1`, the compound was classed as inactive.

For the compound `CCC1OC(C2CC2)CC2=C1C(=O)OC(C)(C)O2` (stereo unspecified), the call was inactive.

Turning to `c1ccc(CCN2CCN=C2Nc2ccccc2)cc1`, the compound was classed as inactive.

On to `O=C(NC1CCCCC1)C(c1ccc(F)cc1)N(Cc1ccccc1)C(=O)CN1C(=O)c2ccccc2S1(=O)=O` (stereo unspecified), for which the outcome was inactive.

As for `COc1ccc(/C=N/NS(=O)(=O)c2ccccc2)cc1OC`, the compound was classed as inactive.

As to `COc1cc(C(=O)O)ccc1OCc1ccccc1`, the call was inactive.

For `O=C(O)c1ccc(-n2nnnc2SCc2cccc(Br)c2)cc1`, the call was inactive.

As for `CCCCNc1cc(Cl)nc(N)n1`, the outcome was inactive.

Take `O=C(N/N=C/c1ccncc1)c1cc(-c2ccc(Br)s2)[nH]n1`: the call was inactive.

As for `CC1=CC(c2ccccc2)n2nc(NC(=O)CCC(=O)O)nc2N1` (stereo unspecified), the outcome was inactive.

Turning to `CC(=O)NCCNC(=O)CNC(=O)c1ccc(Cl)cc1`, the compound was classed as inactive.

Regarding `C=CCn1cnc2scc(-c3ccc(OC)cc3)c2c1=O`, the call was inactive.

For the compound `COc1cc2c(cc1OC)/C(=C/C(=O)c1ccc(NC(C)=O)cc1)NCC2`, the compound was called inactive.

On to `O=C(Nc1nonc1NC(=O)c1cccs1)c1cccs1`, for which the compound was classed as inactive.

With `COC(=O)c1sc2ccccc2c1NC(=O)c1cccs1`, the outcome was inactive.

Turning to `CCOc1ncccc1C(=O)Nc1ccc(S(=O)(=O)Nc2nccs2)cc1`, the compound was called inactive.

Regarding `O=C(O)c1cccc(N/N=C/c2sc(N3CCOCC3)nc2-c2ccccc2)c1`, the outcome was inactive.

With `Cc1ccc(CC2S/C(=N/c3ccccn3)NC2=O)cc1` (stereo unspecified), the compound was called inactive.

Take `Cc1ccc(NC(=O)CC2S/C(=N/N=C/c3c[nH]c4ccccc34)NC2=O)cc1` (stereo unspecified): the call was inactive.

With `CCc1ccc2c(c1)cc(CN(Cc1ccco1)C(C)=O)c1nnnn12`, the compound was called inactive.

For the compound `N#CCc1nn2c(-c3ccccc3)ccnc2c1C#N`, the call was inactive.

Turning to `O=C(OCc1c(-c2ccccc2)ncc2ccccc12)c1cccs1`, the call was inactive.

Turning to `O=C(NCc1ccco1)c1ccc2c(=O)n(CCC3=CCCCC3)c(=O)[nH]c2c1`, the compound was called inactive.

Regarding `Cc1c(CC(=O)O)c(=O)oc2c(C)c(OCc3ccccc3Br)ccc12`, the result was inactive.

Regarding `N#Cc1c(N)n(C2CCCCC2)c2nc3ccccc3nc12`, the result was inactive.

Turning to `COc1ccc(-n2c(O)cnc2Nc2nc(C)cc(C)n2)cc1OC`, the call was inactive.

As to `CCn1ccc(C(=O)Nc2ccccc2SC)n1`, the compound was called inactive.

With `CCOC(=O)Cn1c(=O)n(Cc2ccc(OC)cc2)c(=O)c2cccnc21`, the outcome was inactive.

On to `COc1ccc(CNC(=O)COC(=O)c2cc(C)nc3ccccc23)cc1`, for which the compound was classed as inactive.

With `Cc1ccc(NC(=O)[C@@H](Cc2ccccc2)NC(=O)[C@H]2O[C@@H](n3ccc(=O)[nH]c3=O)[C@H](O)[C@@H]2O)cc1C`, the compound was called inactive.

Turning to `CNc1nc(N)c(C(=O)C(C)(C)C)s1`, the outcome was inactive.

On to `COCCn1c(=S)[nH]c2sc3c(c2c1=O)CCCC3`, for which the result was inactive.

With `COc1ccc(OC)c(C2=Nn3c(nnc3-c3ccncc3)SC2)c1`, the compound was classed as inactive.

Consider `CC(C)Cn1c(=O)n(C)c(=O)c2[nH]cnc21`, for which the call was inactive.

For `O=C(NCC1CCCO1)C1CCC(N2C(=O)c3ccccc3C2=O)CC1` (stereo unspecified), the call was inactive.

Take `CC(C)NC(=O)C1(C)CN(S(C)(=O)=O)CC(=O)N1CCCN1CCOCC1` (stereo unspecified): the result was inactive.

Take `O=C(CC1SC2=NCCN2C1=O)Nc1ccc(Br)cc1` (stereo unspecified): the compound was called inactive.

For `O=C(NC1CCCC1)C(C1CC1)n1c(-c2ccccn2)nc2ccccc21` (stereo unspecified), the compound was classed as inactive.

`COc1ccc(C(O)c2nccc3cc(OC)c(OC)cc23)cc1OC` (stereo unspecified): the call was inactive.

In the case of `O=C(NN=C1CCCC1)c1cc(-c2ccccc2)n[nH]1`, the result was inactive.

Consider `COc1ccc(/C=N/NC(=O)c2cc(-c3ccc4c(c3)OCO4)n[nH]2)cc1OC`, for which the call was inactive.

As for `Cc1cccc(CN2C(=O)CSc3ccc(C(=O)NC4CC4)cc32)c1`, the outcome was inactive.

Take `CNc1nc(Sc2ccccc2)cc(C(F)(F)F)n1`: the outcome was inactive.

Turning to `CCOC(=O)c1cnc2ccc(Cl)cc2c1Nc1ccc(S(=O)(=O)Nc2ncccn2)cc1`, the call was inactive.

Consider `CC(=O)c1cccc(Nc2ncnc3ccc(Br)cc23)c1`, for which the call was inactive.

Take `Cc1ccnc(NC(=O)Nc2ccc(Br)cc2Cl)c1`: the outcome was inactive.

`COc1ccc(Cl)cc1C(=O)Nc1cccc(-c2ccc3nncn3n2)c1`: the compound was classed as inactive.

For the compound `COc1ccc(/C(C)=N/Nc2ccc(C(=O)O)cc2)cc1OC`, the call was inactive.

For the compound `Cc1cc(C(=O)Nc2cccc(O)c2)c(C)o1`, the compound was called inactive.

On to `COc1ccc(CCN(C)C(=O)CCNS(=O)(=O)c2ccccc2C(F)(F)F)cc1OC`, for which the outcome was inactive.

Turning to `NNc1nc(-c2ccccc2)c2ccccc2n1`, the call was inactive.

Regarding `COc1nc(-c2ccccc2)c2cc(C)ccc2n1`, the call was inactive.

For `NC(=O)c1cc2cc(Cl)ccc2o/c1=N/NC(=O)c1cccs1`, the outcome was inactive.

Take `COc1ccc(/C=C2/SC(=O)N(NS(=O)(=O)c3ccccc3)C2=S)cc1OC`: the call was inactive.

As to `CCc1nc2ccc(C(=O)N(C)CCCN(C)C)cn2c1N(C=O)CCC(C)C`, the call was inactive.

In the case of `CCCc1cc2c(OC)ccc(O)c2c(=O)n1C`, the compound was classed as inactive.

For the compound `CC(=O)Nc1ccc(Cl)c(-c2nc3ncccc3o2)c1`, the outcome was inactive.

In the case of `CCn1nc(C(=O)Nc2ccc3nc(C)sc3c2)c2ccccc2c1=O`, the outcome was inactive.

With `CNc1cc(-c2ccc(OC)c(OC)c2)ncn1`, the compound was called inactive.

Take `CC(C)c1c(C(=O)N/N=C/c2cccc3ccccc23)nnn1-c1nonc1N`: the call was inactive.

`CC(C)Nc1nc(NC(C)(C)C)nc(Oc2ccc(=O)n(C)n2)n1`: the compound was called inactive.

In the case of `COc1cc2c(cc1OC)-c1cc(Nc3ccc(C)cc3)nc(=O)n1CC2`, the compound was classed as inactive.

Consider `COc1ccc(OC)c(N(CC(=O)NN=C2CCN(C)CC2)S(=O)(=O)c2ccccc2)c1`, for which the result was inactive.

Take `CCCCC(=O)Nc1ccc(C(=O)NNC(=O)c2ccc(C)c(Br)c2)cc1`: the result was inactive.

With `COc1ccc(/C=N/n2c(-c3n[nH]c4c3CCC4)n[nH]c2=S)cc1OC`, the compound was called inactive.

As for `NC(=O)c1ccsc1NC(=O)COC(=O)CNC(=O)c1ccc(Cl)cc1`, the compound was called inactive.

`COc1ccc(C(=O)NCC(=O)OCC(=O)Nc2sccc2C#N)cc1OC`: the compound was classed as inactive.

Turning to `Cc1cc2oc(=O)cc(CN3CCOCC3)c2c(C)c1Cl`, the outcome was inactive.

On to `c1ccc2c(NCC3CCCO3)nc(N3CCCCC3)nc2c1` (stereo unspecified), for which the compound was called inactive.

On to `COc1cc(C2N(C)CCC3(OCCO3)C2(C)C)cc(OC)c1OC` (stereo unspecified), for which the compound was classed as inactive.

For the compound `CCOc1ccc2oc(C(=O)N(C)CCc3ccc(OC)c(OC)c3)c(C)c2c1`, the result was inactive.

Regarding `COc1ccc(-c2cc3nc4ccccc4n3c(N)c2C#N)cc1`, the compound was classed as inactive.

Consider `O=C(NCCCNc1ccnc2cc(Cl)ccc12)c1ccccc1F`, for which the compound was called inactive.

As to `COc1cccc(NC(=O)CN(C)C(=O)Cn2[nH]c(=O)c3ccccc3c2=O)c1`, the result was inactive.

Consider `COc1ccc(C(=O)Cc2cc3cccc(OC)c3oc2=O)cc1`, for which the result was inactive.

Regarding `CCn1c(=O)[nH]c(=O)c2c(N)c(C(=O)c3cc(F)ccc3F)sc21`, the outcome was inactive.
